Experimental data taken from the supplement of paper PMC8975748.
Structures can show the parent of a compound that is named as a salt.

The molecules below were run on Saccharomyces cerevisiae BY4741 SeMeCo community (assay: z-score of subpopulation abundance vs DMSO median, subpopulation auxotrophic for HLU; higher = larger share of this subpopulation than in DMSO controls). Conditions: 10 µM; 24 h; SM minimal medium; subpopulation (auxotrophy): HLU.
Method: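 Fluorescent four-plasmid SeMeCo (self-establishing metabolically cooperating S. cerevisiae BY4741 community; plasmids pH-mRuby2, pL-mWasabi, pU-eCFP, pM-TagRFP657) was grown 24 h in minimal SM medium with each Selleck FDA-approved drug at 10 µM in 384-well plates. Cells were fixed and imaged by high-content confocal microscopy. For each auxotrophic subpopulation (and the prototroph), a z-score gives the deviation from the DMSO vehicle-control population median.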

Structure (SMILES)	z-score of subpopulation abundance
O=C1OC(CN2CCOCC2)CN1/N=C/c1ccc([N+](=O)[O-])o1 (stereo not given) [Furaltadone HCl]	-0.79
CN(C)CCc1c[nH]c2ccc(C[C@H]3COC(=O)N3)cc12 [Zolmitriptan]	0.09
Oc1ccc([C@H]2COc3cc(O)ccc3C2)cc1 [Equol]	0
Cc1nc(C)c(Cl)c(O)c1Cl [Clopidol]	-0.09
CN1CCN(C2=Nc3ccccc3Oc3ccc(Cl)cc32)CC1 [Loxapine Succinate]	0.59
N=C(N)NS(=O)(=O)c1ccc(N)cc1 [Sulfaguanidine]	-0.69
CCN1CCN(C(=O)N[C@@H](C(=O)N[C@@H]2C(=O)N3C(C(=O)O)=C(CSc4nnnn4C)CS[C@H]23)c2ccc(O)cc2)C(=O)C1=O [Cefoperazone]	-0.34
CC(C)n1c(/C=C/C(O)CC(O)CC(=O)O)c(-c2ccc(F)cc2)c2ccccc21 (stereo not given) [Fluvastatin Sodium]	4.2
CN(C)C[C@@H]1CCn2cc(c3ccccc32)C2=C(C(=O)NC2=O)c2cn(c3ccccc23)CCO1	1.21
CN1[C@@H]2CC[C@H]1C[C@@H](OC(c1ccccc1)c1ccccc1)C2 [Benztropine mesylate]	-0.48
CCN1CCN(c2cc3c(cc2F)c(=O)c(C(=O)O)cn3C2CC2)CC1 [Enrofloxacin]	-0.04
Cc1ccc2c(Cl)cc(Cl)c(O)c2n1 [Chlorquinaldol]	28.9
COC(=O)C1=C(C)NC(C)=C(C(=O)OC)C1c1ccccc1[N+](=O)[O-] [Nifedipine]	1.29
COc1ccc(C2CNC(=O)C2)cc1OC1CCCC1 (stereo not given) [Rolipram]	-0.57
COC(=O)C1=C(C)NC(C)=C(C(=O)OC2CCCN(Cc3ccccc3)C2)C1c1cccc([N+](=O)[O-])c1 (stereo not given) [Benidipine HCl]	0.26
C1CCN2C[C@@H]3C[C@@H](CN4CCCC[C@@H]34)[C@H]2C1 [(-)-Sparteine Sulfate]	-0.52
CCC[C@@H]1C[C@@H](C(=O)N[C@@H]([C@H]2O[C@H](SC)[C@H](O)[C@@H](O)[C@H]2O)[C@@H](C)O)N(C)C1 [Lincomycin Hydrochloride Monohydrate]	0.91
CCCNC(C)C(=O)Nc1ccccc1C (stereo not given) [Prilocaine hydrochloride]	-0.01
CCc1nc(N)nc(N)c1-c1ccc(Cl)cc1 [Pyrimethamine]	0
Cc1cc2c(s1)Nc1ccccc1N=C2N1CCN(C)CC1 [Olanzapine]	0.07

Structure (SMILES)	z-score of subpopulation abundance
COC(=O)C1=C(C)NC(C)=C(C(=O)OC(C)(C)CN(C)CCC(c2ccccc2)c2ccccc2)C1c1cccc([N+](=O)[O-])c1 (stereo not given) [Lercanidipine]	0.93
CCOc1ccc2nc3cc(N)ccc3c(N)c2c1 [Ethacridine lactate monohydrate]	-4.38
CCN(CC)CCOc1ccc(C(=C(Cl)c2ccccc2)c2ccccc2)cc1 [Clomifene citrate]	2.19
CC(=O)C1C(=O)C=C(C)OC1=O (stereo not given) [Sodium dehydroacetate]	1.27
Nc1nc2ccc(OC(F)(F)F)cc2s1 [Riluzole]	-0.57
COc1ccc(C(C)=O)c(O)c1 [Paeonol]	-0.12
CN(C/C=C/C#CC(C)(C)C)Cc1cccc2ccccc12 [Terbinafine HCl]	-0.09
CCCN1CCCC[C@H]1C(=O)Nc1c(C)cccc1C [Ropivacaine]	-0.32
CN1CCN(CCCN2c3ccccc3Sc3ccc(C(F)(F)F)cc32)CC1 [Trifluoperazine 2HCl]	-0.24
C[C@@H](O)[C@H]1C(=O)N2C(C(=O)O)=C([C@H]3CCCO3)S[C@H]12 [Faropenem Sodium]	0.66
Cc1cnc(NC(=O)C2=C(O)c3ccccc3S(=O)(=O)N2C)s1 [Meloxicam]	-1.26
O=C(O)c1cn(-c2ccc(F)cc2)c2cc(N3CCNCC3)c(F)cc2c1=O [Sarafloxacin HCl]	-0.35
COc1ccc(C[C@H](N)C(=O)N[C@H]2[C@@H](O)[C@H](n3cnc4c(N(C)C)ncnc43)O[C@@H]2CO)cc1 [Puromycin 2HCl]	-0.44
CCN(CC)CCOCCOC(=O)C1(c2ccccc2)CCCC1 [Pentoxyverine Citrate]	-0.39
Cc1nnc(SCC2=C(C(=O)O)N3C(=O)[C@@H](NC(=O)Cn4cnnn4)[C@H]3SC2)s1 [Cefazolin Sodium]	0.52
CNCCCN1c2ccccc2CCc2ccccc21 [Desipramine Hydrochloride]	-0.62
C=C1CCC2C(C)(CO)C(O)CCC2(C)C1CC=C1C=COC1=O (stereo not given) [Dehydroandrographolide]	0.64
CN(C)CCC=C1c2ccccc2C=Cc2ccccc21 [Cyclobenzaprine HCl]	-0.46
COc1cccc2c1C(=O)c1c(O)c3c(c(O)c1C2=O)CC(O)(C(=O)CO)CC3OC1CC(N)C(O)C(C)O1 (stereo not given) [Doxorubicin (Adriamycin) HCl]	12.3
COc1cc(/C=C/C(=O)N2CCN(CC(=O)N3CCCC3)CC2)cc(OC)c1OC [Cinepazide maleate]	0.11
